Results: PubChem BioAssay (Tox21)
“And” between values parts separate entries of the source, which are not always exact repeats. Identical values can stand only once. Inconclusive results are not listed. A call without a number means that no potency is given here. Some structures have more than one record in an assay (separate samples or runs), and their calls can disagree. The source made the active and inactive calls. Unless noted, the call rests on the fitted dose curve.

Assays:
[1] = Nuclear factor erythroid 2-related factor 2/antioxidant responsive element (Nrf2/ARE) small molecule agonists: qHTS cell viability counter screen in human keratinocytes (AID 1919968; active means well fitted curve in the direction sought with a large enough effect in the repeat runs; an effect the other way counts as inactive or inconclusive; further: nearly all actives have a fitted effect of over 55% in size)
Procedure, shortened: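 After a 5 h attachment period, ARE-reporter keratinocytes were dosed with compounds in DMSO and then cultured 23 h at 37 C. Cell viability came from CellTiter-Fluor signal read after a further 1 h.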

[2] = Nuclear factor erythroid 2-related factor 2/antioxidant responsive element (Nrf2/ARE) small molecule agonists: luciferase reporter gene qHTS assay in human keratinocytes (AID 1919969); further: nearly all actives have a fitted effect of over 35% in size; further: potency means the concentration at half of the fitted maximal effect
[3] = target: Gonadotropin-releasing hormone receptor (Homo sapiens) (UniProt P30968); test: Human gonadotropin-releasing hormone receptor (GnRHR) small molecule agonists, calcium flux assay in GnRHR-HEK293 cells (AID 1920063); further: nearly all actives have a fitted effect of over 35% in size
Chain of Gonadotropin-releasing hormone receptor (Homo sapiens) (P30968 whole entry, looked up): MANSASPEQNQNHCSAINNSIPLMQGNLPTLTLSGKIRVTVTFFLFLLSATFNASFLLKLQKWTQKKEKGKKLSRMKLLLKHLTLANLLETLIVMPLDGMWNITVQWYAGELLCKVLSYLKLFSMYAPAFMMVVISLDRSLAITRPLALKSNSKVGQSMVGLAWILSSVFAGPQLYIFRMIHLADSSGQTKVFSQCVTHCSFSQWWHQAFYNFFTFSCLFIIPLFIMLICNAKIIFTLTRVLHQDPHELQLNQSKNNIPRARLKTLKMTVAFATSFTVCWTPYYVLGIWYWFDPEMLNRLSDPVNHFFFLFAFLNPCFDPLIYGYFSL
Procedure, shortened: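 We seeded human GnRHR-expressing HEK293 cells for 18 hours, loaded them with calcium dye for an hour at 37 C, added test compounds, and recorded fluorescence intensity kinetically for three minutes.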

[4] = target: KiSS-1 receptor (Homo sapiens) (UniProt Q969F8); test: Human kisspeptin (KISS1R) small molecule agonists, calcium flux assay in KISS1R-HEK293 cells (AID 1920064; active means well fitted curve in the direction sought with a large enough effect in the repeat runs; an effect the other way counts as inactive or inconclusive)
Chain of KiSS-1 receptor (Homo sapiens) (Q969F8 whole entry, looked up): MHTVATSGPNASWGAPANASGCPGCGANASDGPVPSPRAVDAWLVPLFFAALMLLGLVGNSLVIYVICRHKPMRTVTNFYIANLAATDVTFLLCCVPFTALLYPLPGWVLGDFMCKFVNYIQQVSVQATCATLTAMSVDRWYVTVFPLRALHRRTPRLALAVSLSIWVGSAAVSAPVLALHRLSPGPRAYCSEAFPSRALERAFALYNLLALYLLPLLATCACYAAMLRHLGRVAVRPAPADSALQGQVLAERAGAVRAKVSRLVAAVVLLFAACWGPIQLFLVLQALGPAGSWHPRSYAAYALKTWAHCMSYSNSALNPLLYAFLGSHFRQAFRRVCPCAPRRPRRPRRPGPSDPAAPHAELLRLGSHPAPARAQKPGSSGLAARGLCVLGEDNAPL
Procedure, shortened: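 Kinetic calcium assay, 1 s sampling over 3 min at Ex/Em 480/540, in HEK293 cells engineered with human KISS1R; compounds delivered in DMSO after 1 h dye loading.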

[5] = G protein-coupled receptor (GPCR) small molecule agonists, calcium flux assay: HEK293 wild type cell line counter screen (AID 1920065)
Procedure, shortened: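 Calcium-sensitive dye, loaded 1 h at 37 C into cells cultured 18 h, reports compound-evoked calcium release as fluorescence (Ex/Em 480/540), measured over 3 min. Agonist mode; 15-point titrations, triplicate.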

[6] = p53 small molecule agonists, cell-based qHTS assay with human liver microsomes (AID 1963577);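 further: p53 response element beta-lactamase reporter cells with liver microsomes plus NADPH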
Procedure, shortened: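 16 h, 37 C exposure of p53RE-bla cells to compounds with human liver microsomes and NADPH (0.5 mg/mL final each); detection via LiveBLAzer mixture, 2 h dark at room temperature.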

[7] = p53 small molecule agonists, cell-based qHTS assay with rat liver microsomes (AID 1963578)
Procedure, shortened: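 With rat liver microsomes and NADPH present (0.5 mg/mL final each), p53RE-bla cells are treated with compound for 16 h at 37 C. LiveBLAzer detection mixture is then applied for 2 h at room temperature in the dark.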

[8] = p53 small molecule agonists, cell-based qHTS assay with human liver microsomes: qHTS cell viability counter screen (AID 1963579); further: nearly all actives have a fitted effect of over 45% in size
Procedure, shortened: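 In this multiplexed counter screen, the reporter plates were subsequently treated with CellTiter-Glo so that cell viability, reflected by luminescence, could be recorded for p53RE-bla cells dosed 16 h with compounds under microsomal activation (HLM and NADPH).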

[9] = p53 small molecule agonists, cell-based qHTS assay with rat liver microsomes: qHTS cell viability counter screen (AID 1963580); further: nearly all actives have a fitted effect of over 45% in size
Procedure, shortened: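 p53RE-bla HCT-116 cells (4,000/well) rested 5 h at 37 C, then given Tox21 compounds in DMSO with rat liver microsomes (0.5 mg/mL final) plus NADPH (0.5 mg/mL final) for 16 h at 37 C. Viability read by CellTiter-Glo luminescence after 30 min at room temperature.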

[10] = p53 small molecule agonists, cell-based qHTS assay (AID 1963582; active means well fitted activation curve with a large enough effect in the signal ratio in the repeat runs, not every such curve was filed as active; the % refers to the signal ratio)
Procedure, shortened: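 In this cell-based concentration-response screen, a p53 response element drives beta-lactamase; cells received DMSO-borne compounds after 5 h culture and were incubated a further 16 h before FRET substrate development.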

[11] = target: 5-hydroxytryptamine receptor 2A (Homo sapiens) (UniProt P28223); test: 5-hydroxytryptamine receptor 2A (HTR2A) small molecule agonists, cell-based qHTS assay (AID 1963587); further: nearly all actives have a fitted effect of over 30% in size
Chain of 5-hydroxytryptamine receptor 2A (Homo sapiens) (P28223 whole entry, looked up): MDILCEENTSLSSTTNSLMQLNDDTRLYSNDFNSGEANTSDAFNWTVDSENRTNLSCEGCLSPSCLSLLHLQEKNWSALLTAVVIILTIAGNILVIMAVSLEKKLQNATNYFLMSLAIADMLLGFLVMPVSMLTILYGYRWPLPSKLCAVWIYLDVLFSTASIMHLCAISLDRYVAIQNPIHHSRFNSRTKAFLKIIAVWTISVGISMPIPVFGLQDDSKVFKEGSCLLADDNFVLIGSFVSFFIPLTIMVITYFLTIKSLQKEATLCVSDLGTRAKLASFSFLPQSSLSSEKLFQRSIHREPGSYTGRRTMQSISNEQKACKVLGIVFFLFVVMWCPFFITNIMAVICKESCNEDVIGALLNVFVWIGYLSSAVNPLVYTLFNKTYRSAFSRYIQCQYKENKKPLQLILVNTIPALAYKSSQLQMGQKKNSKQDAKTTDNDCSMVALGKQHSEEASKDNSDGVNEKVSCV
Procedure, shortened: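 HTR2A-CHO cells, plated 18 h at 37 C/5% CO2, dye-loaded 1 h at 37 C; compounds in DMSO added by pin tool (agonist mode). Intracellular calcium flux read as kinetic fluorescence on FDSS over 2 min at 1 s intervals.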

[12] = target: Muscarinic acetylcholine receptor M1 (Homo sapiens) (UniProt P11229); test: Cholinergic receptor muscarinic 1 (CHRM1) small molecule antagonists, cell-based qHTS assay (AID 1963588); further: nearly all actives have a fitted effect of over 40% in size; further: potency means the concentration at half of the fitted maximal effect
Chain of Muscarinic acetylcholine receptor M1 (Homo sapiens) (P11229 whole entry, looked up): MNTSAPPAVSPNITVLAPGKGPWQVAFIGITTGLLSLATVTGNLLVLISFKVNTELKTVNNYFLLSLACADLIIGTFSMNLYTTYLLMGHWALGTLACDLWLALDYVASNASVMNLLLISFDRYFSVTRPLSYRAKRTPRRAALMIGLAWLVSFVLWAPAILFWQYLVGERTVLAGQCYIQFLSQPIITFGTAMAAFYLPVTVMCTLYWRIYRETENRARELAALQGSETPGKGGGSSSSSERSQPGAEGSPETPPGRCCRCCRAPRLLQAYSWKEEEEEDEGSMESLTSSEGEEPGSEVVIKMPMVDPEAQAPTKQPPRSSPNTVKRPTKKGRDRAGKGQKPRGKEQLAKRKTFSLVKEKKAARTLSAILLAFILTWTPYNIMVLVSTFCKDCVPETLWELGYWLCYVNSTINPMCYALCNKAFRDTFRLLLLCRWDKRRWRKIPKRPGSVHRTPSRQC
Procedure, shortened: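 CHRM1-CHO calcium-flux assay, antagonist mode. Cells were seeded 18 h, dye-loaded 1 h at 37 C and given compound for 5 min at RT, then acetylcholine was added at 50nM. FDSS fluorescence was read 3 min; 15 concentrations, three runs.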

[13] = target: Muscarinic acetylcholine receptor M1 (Homo sapiens) (UniProt P11229); test: Cholinergic receptor muscarinic 1 (CHRM1) small molecule agonists, cell-based qHTS assay (AID 1963589); further: nearly all actives have a fitted effect of over 35% in size
Procedure, shortened: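 Measures agonist-induced intracellular calcium rise. Stable human CHRM1 CHO line, 1 h dye load at 37 C, compounds from DMSO, kinetic fluorescence read.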

[14] = cAMP Responsive Elements (CRE) small molecule agonists, cell-based qHTS assay (AID 1963590)
Procedure, shortened: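 A CRE-responsive beta-lactamase reporter in HEK 293T cells was used. Treatment ran 3 h at 37 C; detection used LiveBLAzer B/G FRET substrate for 2 h at room temperature.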

[15] = cAMP Responsive Elements (CRE) small molecule antagonists, cell-based qHTS assay (AID 1963591; active means well fitted inhibition curve with a large enough effect in the signal ratio in the repeat runs, not every such curve was filed as active; the % refers to the signal ratio)
Procedure, shortened: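 HEK293T cells carrying a CRE-driven beta-lactamase reporter receive compound and NKH477 (0.25 uM final) for 3 h. Fluorescence from LiveBLAzer B/G FRET substrate is read after 2 h at room temperature.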

[16] = target: Beta-2 adrenergic receptor (Homo sapiens) (UniProt P07550); test: Adrenergic beta2 receptor (ADRB2) small molecule antagonists, cell-based qHTS assay (AID 1963592); further: nearly all actives have a fitted effect of over 50% in size; further: potency means the concentration at half of the fitted maximal effect
Chain of Beta-2 adrenergic receptor (Homo sapiens) (P07550 whole entry, looked up): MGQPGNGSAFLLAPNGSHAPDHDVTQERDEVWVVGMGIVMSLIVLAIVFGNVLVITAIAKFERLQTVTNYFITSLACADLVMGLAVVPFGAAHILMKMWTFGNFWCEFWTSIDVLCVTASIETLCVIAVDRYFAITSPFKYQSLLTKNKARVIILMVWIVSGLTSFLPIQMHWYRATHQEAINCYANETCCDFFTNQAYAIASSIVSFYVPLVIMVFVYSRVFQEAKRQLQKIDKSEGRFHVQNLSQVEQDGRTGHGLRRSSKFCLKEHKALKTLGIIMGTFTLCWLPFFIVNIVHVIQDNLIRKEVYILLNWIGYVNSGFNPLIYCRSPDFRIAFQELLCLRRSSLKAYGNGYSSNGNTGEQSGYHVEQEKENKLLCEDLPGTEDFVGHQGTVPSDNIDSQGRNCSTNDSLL
Procedure, shortened: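 Cells (CHO, stable ADRB2 overexpression) incubated 18-20hr at 37C; compounds added from DMSO; agonist mix (1nM isoproterenol, 100uM IBMX, 25uM Ro-20-1724) added; 0.5hr RT; d2-cAMP and anti-cAMP-cryptate added; 1hr RT; 665/615 nm read.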

[17] = target: Beta-2 adrenergic receptor (Homo sapiens) (UniProt P07550); test: Adrenergic beta2 receptor (ADRB2) small molecule agonists, cell-based qHTS assay (AID 1963593);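 further: CHO cells stably overexpressing human ADRB2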
Procedure, shortened: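 CHO cells stably over-expressing ADRB2 were plated overnight at 37C, then dosed with compounds plus a stimulation mix containing 100uM IBMX and 25uM Ro-20-1724 for 0.5hr at room temperature. cAMP was measured by HTRF competition, 1hr.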

[18] = target: D(2) dopamine receptor (Homo sapiens) (UniProt P14416); test: Dopamine D2 receptor (DRD2) small molecule agonists, cell-based qHTS assay (AID 1963594); further: nearly all actives have a fitted effect of over 35% in size
Chain of D(2) dopamine receptor (Homo sapiens) (P14416 whole entry, looked up): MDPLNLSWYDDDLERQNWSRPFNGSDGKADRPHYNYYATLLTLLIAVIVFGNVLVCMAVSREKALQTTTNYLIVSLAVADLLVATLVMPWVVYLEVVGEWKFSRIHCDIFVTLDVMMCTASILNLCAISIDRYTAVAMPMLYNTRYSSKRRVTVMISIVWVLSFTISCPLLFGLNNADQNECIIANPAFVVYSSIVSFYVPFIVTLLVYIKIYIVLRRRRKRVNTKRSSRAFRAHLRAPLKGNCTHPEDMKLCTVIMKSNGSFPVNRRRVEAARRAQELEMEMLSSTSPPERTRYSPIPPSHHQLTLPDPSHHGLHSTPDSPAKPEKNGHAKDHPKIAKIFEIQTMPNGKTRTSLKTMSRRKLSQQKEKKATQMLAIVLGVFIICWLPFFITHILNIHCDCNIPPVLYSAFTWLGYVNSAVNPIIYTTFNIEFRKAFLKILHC
Procedure, shortened: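 HEK293 cells stably expressing DRD2 were cultured 24 h at 37 C, then given Ro20-1724 (0.1 mM final) and compounds for 10 min at room temperature. NKH477 (200nM) was then added for 30 min. cAMP was read by HTRF.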

[19] = target: D(2) dopamine receptor (Homo sapiens) (UniProt P14416); test: Dopamine D2 receptor (DRD2) small molecule antagonists, cell-based qHTS assay (AID 1963595; active means well fitted inhibition curve with a large enough effect in the signal ratio in the repeat runs, with a control signal flat; the % refers to the signal ratio)
Procedure, shortened: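 In this cell-based antagonist screen, compounds act for 10 min at room temperature before a 30 min challenge with 12 nM quinpirole and 200 nM NKH477. cAMP is quantified by HTRF competition in DRD2-HEK293 cells containing 0.1 mM Ro20-1724.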

[20] = p53 small molecule agonists, cell-based qHTS assay: qHTS cell viability counter screen (AID 1963581); further: nearly all actives have a fitted effect of over 45% in size
Procedure, shortened: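 Following 5 h attachment, HCT-116 p53RE-bla cells took up compound for 16 h at 37 C; the reporter was read with B/G FRET substrate (2 h RT), and viability then via CellTiter-Glo ATP luminescence.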

Row | SMILES | Potency [1] | Potency [2] | Potency [3] | Potency [4] | Potency [5] | Potency [6] | Potency [7] | Potency [8] | Potency [9] | Potency [10] | Potency [11] | Potency [12] | Potency [13] | Potency [14] | Potency [15] | Potency [16] | Potency [17] | Potency [18] | Potency [19] | Potency [20]
1 | C=C(C)C(N)=O | inactive | inactive | inactive | inactive | inactive | inactive | inactive | inactive | inactive | inactive | inactive | 847 nM (active) and inactive | inactive | inactive | inactive | inactive | inactive | inactive | inactive | –
2 | NC(=O)N/N=C/c1ccc([N+](=O)[O-])o1 | inactive | inactive and 30.6 µM (active) | inactive | inactive | inactive | inactive | inactive | inactive | – | inactive | inactive | inactive | inactive | inactive | inactive | inactive | inactive | inactive | inactive | inactive
3 | CCCCNC(=O)NS(=O)(=O)c1ccc(N)cc1 | inactive | inactive | inactive | inactive | inactive | inactive | inactive | inactive | – | inactive | inactive | inactive | inactive | inactive | inactive | inactive | – | inactive | inactive | inactive
4 | OCC1CCCO1 (configuration not stated) | inactive | inactive | inactive | inactive | inactive | inactive | inactive | inactive | inactive | – | inactive | inactive | inactive | inactive | inactive | inactive | – | inactive | inactive | –
5 | COCN(COC)c1nc(N(COC)COC)nc(N(COC)COC)n1 | inactive | inactive | inactive | inactive | inactive | inactive | inactive | inactive | – | – | inactive | inactive | inactive | inactive | inactive | inactive | – | inactive | inactive | inactive
6 | COCCOCCOCCO | inactive | inactive | inactive | inactive | inactive | inactive | inactive | inactive | inactive | inactive | inactive | inactive | inactive | – | inactive | inactive | inactive | inactive | inactive | –
7 | CC1=C(/C=C/C(C)=C/C=C/C(C)=C/C(=O)O)C(C)(C)CCC1 | inactive | 68.7 µM (active) and 68.5 µM (active) and 23.7 µM (active) | inactive | inactive | inactive | inactive | inactive | inactive | inactive | inactive | – | – | – | inactive | inactive | inactive | inactive | inactive | inactive | –
8 | Clc1ccccn1 | inactive | inactive | inactive | inactive | inactive | inactive | inactive | inactive | inactive | inactive | inactive | inactive | inactive | – | inactive | inactive | inactive | inactive | inactive | –
9 | CC(=O)OCc1ccc2c(c1)OCO2 | inactive | inactive | inactive | inactive | inactive | inactive | inactive | inactive | inactive | inactive | – | inactive | inactive | inactive | inactive | inactive | inactive | inactive | inactive | –
10 | OCC(O)CS (configuration not stated) | inactive | inactive | inactive | inactive | inactive | inactive | inactive | inactive | inactive | inactive | inactive | inactive | inactive | inactive | inactive | inactive | inactive | inactive | inactive | –
11 | Nc1cccc(C(F)(F)F)c1 | inactive | inactive | inactive | inactive | inactive | inactive | inactive | inactive | inactive | inactive | inactive | inactive | inactive | inactive | inactive | inactive and 54.5 µM (active) | – | inactive | inactive | –
12 | NC(=O)c1ccccc1O | inactive | inactive | inactive | inactive | inactive | inactive | inactive | inactive | inactive | inactive | – | – | – | inactive | inactive | inactive | inactive | inactive | inactive | –
13 | CC(=O)OC/C=C(C)/C=C/C=C(C)/C=C/C1=C(C)CCCC1(C)C | inactive | 66.9 µM (active) and 54.5 µM (active) and 29.8 µM (active) | inactive | inactive | inactive | inactive | inactive | inactive | inactive | – | inactive | inactive | inactive | inactive | inactive | inactive | inactive | inactive | inactive | –
14 | CCCC(O)C(CC)CO (configuration not stated) | inactive | inactive | inactive | inactive | inactive | inactive | inactive | inactive | inactive | – | inactive | inactive | – | inactive | inactive | – | inactive | inactive | inactive | –
